IL-1B inflam inh = inflammasome signaling inhibition, IL-1 beta readout. 360,000 tested, 4.7% active. AID 743279. activity change, % at 57.5 µM. THP-1 LPS/ATP IL-1B secretion, AlphaLISA, 16 h; active compounds read low; in the data active means activity change below about -50%; inconclusive means mostly about -30% to -49%; further: on the % scale 0 is the no-effect control and ±100 the full control effect
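THP-1 cells pretreated 1 hr with compounds (up to 57.5 uM final), then stimulated with LPS (250 ng/mL final) plus ATP (1.25 mM final); secreted IL-1B measured by AlphaLISA after 16 hr, decreased signal indicating inhibition.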
TDP1 cell noCPT = qHTS for Inhibitors of human tyrosyl-DNA phosphodiesterase 1 (TDP1): qHTS in cells in absence of CPT; DT40 Tdp1-/- hTDP1 cells, no CPT, ATP luminescence, 48 h; Potency, µM (titrated, usually from 46.2 µM), for inactives: at the highest dose activity change, negative = growth inhibition, usual class: inhibitors; 420,000 tested, 15% active; AID 686978, 2013; further: potency means the concentration at half of the fitted maximal effect; on the % scale 0 is the no-effect control and ±100 the full control effect; nearly all actives have a fitted effect of over 55% in size
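Seeded 400 DT40-hTDP1 cells/well (vehicle DMSO, no 20 nM CPT); pinned compounds; ≥48 hr at 37 °C; CellTiter-Glo luminescence as viability measure.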
TDP1 block = inhibitors of human tyrosyl-DNA phosphodiesterase TDP1; Q9NUW8; recombinant TDP1, AlphaScreen DNA substrate cleavage; Potency, µM (highest dose often 130 µM), inactives show top-dose activity change, negative = inhibition, usual class: inhibitors; 350,000 tested, 0.28% active; AID 485290; further: potency means the concentration at half of the fitted maximal effect; on the % scale 0 is the no-effect control and ±100 the full control effect; nearly all actives have a fitted effect of over 40% in size
Target sequence (Q9NUW8 whole entry, looked up): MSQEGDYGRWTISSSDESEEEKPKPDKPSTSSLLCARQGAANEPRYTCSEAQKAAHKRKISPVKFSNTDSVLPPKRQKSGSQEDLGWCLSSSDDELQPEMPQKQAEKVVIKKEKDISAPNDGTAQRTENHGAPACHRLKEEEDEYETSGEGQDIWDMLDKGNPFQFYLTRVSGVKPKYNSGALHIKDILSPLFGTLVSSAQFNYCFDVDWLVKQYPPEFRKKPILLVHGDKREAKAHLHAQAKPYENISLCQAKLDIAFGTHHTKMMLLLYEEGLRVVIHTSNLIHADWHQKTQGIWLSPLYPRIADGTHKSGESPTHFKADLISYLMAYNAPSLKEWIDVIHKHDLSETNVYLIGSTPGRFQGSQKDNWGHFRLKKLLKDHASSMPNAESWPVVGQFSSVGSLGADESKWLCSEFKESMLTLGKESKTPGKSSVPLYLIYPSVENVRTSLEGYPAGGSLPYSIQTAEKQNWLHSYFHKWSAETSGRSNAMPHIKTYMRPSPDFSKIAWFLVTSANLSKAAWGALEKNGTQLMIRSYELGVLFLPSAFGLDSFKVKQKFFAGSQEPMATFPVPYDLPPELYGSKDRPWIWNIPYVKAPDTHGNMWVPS
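Enzyme-compound mixtures sat 15 min at room temperature, followed by a 5 min reaction with 15 nM final substrate and 10 min with AlphaScreen beads. Recombinant human Tdp1 was used at 1 nM final.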
TGFb inhibitor = inhibitors of TGF-b signaling; HepG2 CAGA-GFP TGF-b/SMAD3 reporter, GFP fluorescence, 18 h; TGF-beta stimulated, 500 pg/mL final; Potency, µM (top dose mostly 46.1 µM), without a hit: at the top dose activity, negative = inhibition, hits mostly inhibitors; 410,000 tested, 1.2% active; AID 588855; further: potency means the concentration at half of the fitted maximal effect; on the % scale 0 is the no-effect control and ±100 the full control effect; nearly all actives have a fitted effect of over 65% in size
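TGF-beta reporter screen: HEPG2 CAGA-GFP, 1% FBS, 500 pg/mL TGF-beta final, 18 h; per-cell GFP summed per well; curves fitted and categorized by class.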
HepG2 viability = kills HepG2 cells in TGF-b inhibitor counter-screen | Potency, µM (titrated, usually from 46.1 µM), without a hit: at the top dose activity change, negative = cytotoxicity, most hits filed as cytotoxic | HepG2 CAGA-GFP viability, ATP luminescence, 18 h | 410,000 tested, 0.76% active; further: potency means the concentration at half of the fitted maximal effect
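HepG2 CAGA-GFP cells (1000/well, DMEM with 1% FBS) received compound, then TGF-beta at 500 pg/mL final, and were incubated 18 hours at 37 degrees C. Viability was read by CellTiter-Glo luminescence. Media-only wells were set as complete cell-killing and DMSO as no toxicity.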
DT40 TDP1 CPT = growth inhibition of DT40 Tdp1-/-;hTDP1 cells with camptothecin (screen for TDP1 inhibitors) | chicken DT40 Tdp1-/-;hTDP1 cells + 20 nM CPT, ATP luminescence, 48 h | Potency, µM (top dose mostly 46.2 µM), for inactives: at the top dose activity change, negative = growth inhibition, most hits filed as inhibitors | 420,000 tested, 12% active; further: potency means the concentration at half of the fitted maximal effect; on the % scale 0 is the no-effect control and ±100 the full control effect; nearly all actives have a fitted effect of over 55% in size
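Cell growth measured by CellTiter-Glo luminescence after a minimum 48 h, 37 C compound exposure with 20 nM CPT in Tdp1-knockout DT40 cells stably expressing hTDP1, seeded 400/well; qHTS titration format.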
* marks the source's active call; other numbers are inactive results; ? = inconclusive; · = no result given; [ ] = remark or other dose. Shown are actives, neighbours in structure and some others; about 19% of the full set was active somewhere. Unless noted, the call rests on the fitted dose curve; in most records, active means well fitted curve in the direction sought with a large enough effect; inconclusive means small, poorly fitted or top-dose-only effect, or another doubt; inactive means no such curve, though single readings can be large; an effect the other way counts as inactive or inconclusive.

SMILES	IL-1B inflam inh	TDP1 cell noCPT	TDP1 block	TGFb inhibitor	HepG2 viability	DT40 TDP1 CPT
Cc1cccc(CNC(=O)c2cnn(-c3nccc(-c4cccs4)n3)c2C(C)C)n1	·	?	·	·	·	-4%[9.04 µM]
O=C1CNC(=S)N1c1nc(-c2ccccc2)cs1	-9	-10%	2%	-20%	9%	-5%
CC(NC(=S)NCc1ccc(F)cc1)C12CC3CC(CC(C3)C1)C2 (centres undefined)	-84*	15µM*	4%	?	-11%	?
Cc1ccc(S(=O)(=O)Nc2ccc3c(c2)n(C)c(=O)n3C)c(C)c1	38	21µM*	-2%	8%	-4%	?
CO[C@H]1[C@H](NC(=O)c2ccsc2)c2ccccc2C12CCN(Cc1c(O)ccc3ccccc13)CC2	·	-26%	·	·	·	-29%
O=S(=O)(Nc1ccccc1)c1ccc(Oc2ncc(C(F)(F)F)cc2Cl)cc1	34	?	3%	?	-105%	15µM*
Cc1ccc(CN2CCC(Oc3cccc(C(=O)N(C)CCN(C)C)c3)CC2)cc1C	-65*	?	·	-3%	-18%	?
Cc1sc(NC(=S)NC(=O)c2ccco2)c(C(N)=O)c1C	-3	0%	-5%	4%	4%	13%
CCOC(=O)C1CCCN(C(=O)c2ccc(CS(=O)(=O)c3ccc(C)cc3)o2)C1 (centres undefined)	-9	-17%	-14%	7%	5%	-8%
O=C(Nc1ccccc1)c1ccc2c(O)c(S(=O)(=O)c3ccc(Cl)cc3)c(=O)[nH]c2c1	·	1%	3%	-7%	-19%	8%
Cc1ccc(CSc2nc3ccc(NC(=O)C(C)C)cc3s2)cc1	·	?	-1%	-4%	-35%	-17%
COc1cccc(Cc2nc3ccccc3nc2SCC(=O)N2CCN(c3ccccc3)CC2)c1	·	23µM*	3%	-2%	-20%	?
Cc1ccc(NC(=O)CCS(=O)(=O)c2ccc3c(c2)NC(=O)C(C)S3)nc1 (centres undefined)	24	-9%	0%	5%	15%	6%
COc1ccc(CN(C)CC(=O)NCC(=O)Nc2c(C)cccc2C)cc1	12	0%	0%[56.1 µM]	-2%	-4%	-6%
CS(=O)(=O)Nc1cccc(-c2cnc3ccccc3n2)c1	-14	21µM*	·	-2%	-5%	-6%
CCN(CC(=O)NC(C)(C)C)C(=O)c1cccc(S(=O)(=O)N2CC3(C)CC2CC(C)(C)C3)c1 (centres undefined)	24	?	·	-9%	-20%	?
CCOC(=O)C1CCCN(C(=O)c2cc3c(=O)n(C)c4ccccc4c3s2)C1 (centres undefined)	·	?	7%	?	-30%	?
Cc1cc(Br)cn2c(Cc3cccc(F)c3)c(-c3ccccc3)nc12	0	18µM*	·	?	-4%	29µM*
N#CC(Cc1cccc(CC(C#N)(c2ccccc2)c2ccccc2)c1)(c1ccccc1)c1ccccc1	5	4.1µM*	·	-12%	-22%	3.3µM*
O=C(NCC(c1cccnc1)N1CCc2ccccc21)C(=O)Nc1ccccc1F (centres undefined)	·	?	0%	?	-23%	7.3µM*
COC(=O)c1ccc(C(C(=O)NCc2ccccc2)N(Cc2cccs2)C(=O)c2cnccn2)cc1 (centres undefined)	-1	16µM*	3%	-2%	3%	?
COc1cc(O)c(C(CCN2CCN(c3ccccc3)CC2)c2ccc(N(C)C)cc2)c(OC)c1 (centres undefined)	?	21µM*	28%	?	-18%	13µM*
Cc1ccc(S(=O)(=O)N[C@H]2COC(=O)[C@@H](C)COC(=O)[C@H](C)NC(=O)C/C=C\[C@H]2C)cc1	·	·	2%[21 µM]	·	·	·
COc1ccc(N2C(=O)CS(=O)(=O)C23C(=O)N(Cc2ccccc2F)c2ccccc23)cc1Cl (centres undefined)	·	?	7%	13%	-8%	?
COc1ccc(-c2nc(CSCC(=O)NCCc3ccc(C)cc3)c(C)o2)cc1OC	·	18µM*	-1%	-2%	-7%	16µM*

Source: PubChem BioAssay (National Center for Advancing Translational Sciences (NCATS))
